“And” between values parts separate entries of the source, which are not always exact repeats. Equal entries are not always repeated. Where a structure was tested more than once in an assay, its records may differ in their call. The source made the active and inactive calls. How the source made its calls: active means hit-call score of the fitted dose curve at least 0.9, where 1 is the maximum; inactive means score below 0.9.
Read-out: Monocyte Chemoattractant Protein-1 (MCP1), CCL2 (gene 6347)
Experiment: BSK_3C_MCP1: BioMAP Diversity Plus: 3C Assay for Monocyte Chemoattractant Protein-1 (MCP1) Biomarker Activity (AID 2283017)
Conditions: primary human endothelial cells (HUVEC); actives raise or lower the signal
Description: BSK_3C is a cell-based, multiplexed-readout assay that uses umbilical vein endothelium, a human vascular primary cell, with measurements taken at 24 hours after chemical dosing in a 96-well plate.BSK_3C_MCP1 is an assay component measured in the BSK_3C assay. It measures MCP-1 antibody related to regulation of gene expression using ELISA technology.Data from the assay component BSK_3C_MCP1 was analyzed into 1 assay endpoint. This assay endpoint, BSK_3C_MCP1, was analyzed with bidirectional fitting relative to DMSO as the negative control and baseline of activity. Using a type of binding reporter, gain or loss-of-signal activity can be used to understand changes in the signaling as they relate to the gene CCL2. Furthermore, this assay endpoint can be referred to as a primary readout, because this assay has produced multiple assay endpoints where this one serves a signaling function. To generalize the intended target to other relatable targets, this assay endpoint is annotated to the cytokine intended target family, where the subfamily is chemotactic factor.
The levels of cell surface (or secreted, indicated by the prefix "s") biomarker endpoints were measured by ELISA. Overt cytotoxicity to cells in confluent adherent cultures (all systems other than the BT system) was assessed by measuring total protein levels using sulforhodamine B (SRB) staining in parallel cultures at the time of biomarker measurements, indicated as SRB endpoints. For proliferation assays for adherent cell types, individual cell types are cultured at sub-confluence and relative cell numbers quantified by SRB staining at time points optimized for each system (48 h: 3C and CASM3C systems; 72 h: BT and HDF3CGF systems; 96 h: SAg system). SRB was performed by staining cells with 0.1% SRB after fixation with 10% TCA and reading wells at 560 nm.Viability and proliferation of PBMC (T cells) was quantified by Alamar Blue reduction for the SAg and BT systems. For PBMC viability (referred to as PBMC Cytotoxicity within the assay endpoint names), cells were plated (75,000/well in a 96-well plate) and then chemical samples added for 1 h before addition of activators, SEB and TSST-1 (20 ng/mL final concentration each). Cells were incubated for 90 h. Then, Alamar Blue (20 uL/well) (Invitrogen, Cat DAL1100) was added for 6 h, and the plates were read with a fluorescence microplate reader at 546/580 nm (excitation/emission). For PBMC proliferation, cells were plated and activated as above but incubated for only 16 h prior to addition of Alamar Blue. Plates were read after 6 h.

| Structure (SMILES) | AC50 | outcome |
| --- | --- | --- |
| O=C(CC(=O)C(F)(F)C(F)(F)F)C(F)(F)F | 30 µM (active) and 21.7 µM (active) | – |
| O[Si](c1ccccc1)(c1ccccc1)c1ccccc1 | 37.6 µM (active) | – |
| FC(F)(Br)C(F)(F)C(F)(F)C(F)(F)C(F)(F)C(F)(F)Br | – | inactive |
| C=C(C)C(=O)OCC(F)(F)C(F)(F)C(F)(F)C(F)(F)C(F)(F)C(F)(F)C(F)(F)F | – | inactive |
| FC(F)(I)C(F)(F)C(F)(F)C(F)(F)I | 44.5 µM (active) and 49 µM (active) and 51.6 µM (active) | – |
| CS(C)(=O)=O | – | inactive |
| CC(CCl)OP(=O)(OC(C)CCl)OC(C)CCl (stereo not given) | – | inactive |
| NC(=O)C(F)(F)C(F)(F)C(F)(F)C(F)(F)F | – | inactive |
| CO[Si](OC)(c1ccccc1)c1ccccc1 | 32 µM (active) | – |
| CC(=O)Nc1ccc(N=Nc2cc(C)ccc2O)cc1 | – | inactive |
| O=C(O)C(F)(F)C(F)(F)C(F)(F)C(F)(F)C(F)(F)C(F)(F)C(F)(F)C(F)(F)C(F)(F)C(F)F | 47.1 µM (active) | inactive |
| C=CC(F)(F)C(F)(F)C(F)(F)C(F)(F)C(F)(F)C(F)(F)C(F)(F)C(F)(F)C=C | – | inactive |
| CCCCCCOC(=O)c1ccccc1O | 41.9 µM (active) and 38 µM (active) | – |
| O=C(O)C(F)(F)C(F)(F)C(F)(F)C(F)(F)F | – | inactive |
| OCC(F)(F)C(F)(F)C(F)(F)C(F)(F)C(F)(F)C(F)F | – | inactive |
| O=C(Cl)C(F)(F)C(F)(F)C(F)(F)C(F)(F)C(F)(F)C(F)(F)C(F)(F)C(F)(F)F | 49.7 µM (active) | inactive |
| CCCCNc1ccccc1 | – | inactive |
| C=C(C)C(=O)OCC(F)(F)C(F)(F)C(F)(F)F | – | inactive |
| CCCCCCC(C)OC(=O)CCCCC(=O)OC(C)CCCCCC (stereo not given) | – | inactive |

| Structure (SMILES) | AC50 | outcome |
| --- | --- | --- |
| O=C(O)C(F)(F)C(F)(F)C(F)F | – | inactive |
| O=C(O)C(F)(OC(F)(F)C(F)(OC(F)(F)C(F)(F)C(F)(F)F)C(F)(F)F)C(F)(F)F (stereo not given) | – | inactive |
| N=C(N)C(F)(F)C(F)(F)C(F)(F)C(F)(F)C(F)(F)C(F)(F)C(F)(F)F | 46.3 µM (active) | inactive |
| FC(F)(F)C(F)(F)CNCC(F)(F)C(F)(F)F | – | inactive |
| CCCCCCCCC(F)(F)C(F)(F)C(F)(F)C(F)(F)C(F)(F)C(F)(F)F | – | inactive |
| O=C(O)C(F)(F)C(F)(F)C(F)(F)C(F)(F)C(F)(F)C(F)(F)C(F)(F)C(F)(F)C(F)(F)C(F)(F)C(F)(F)C(F)(F)F | – | inactive |
| C=C(C)C(=O)OCCC(F)(F)C(F)(F)C(F)(F)C(F)(F)C(F)(C(F)(F)F)C(F)(F)F | – | inactive |
| CC(C)(C)C(=O)CC(=O)C(F)(F)C(F)(F)C(F)(F)F | – | inactive |
| O=C(O)C(F)(F)C(F)(F)C(F)(F)C(F)(F)C(F)(F)C(F)(F)C(F)(F)C(F)(F)Cl | 47.5 µM (active) and 30 µM (active) | – |
| C#C[C@]1(O)CC[C@H]2[C@@H]3CCc4cc(OC)ccc4[C@H]3CC[C@@]21C | – | inactive |
| FC(F)(F)C(F)(F)C(F)(F)N(C(F)(F)C(F)(F)C(F)(F)F)C(F)(F)C(F)(F)C(F)(F)F | – | inactive |
| OCC(F)(F)C(F)(F)C(F)(F)C(F)(F)C(F)(F)C(F)(F)F | – | inactive |
| CCCCCCCCCCCCCCCC[N+](C)(C)Cc1ccccc1 | 5 µM (active) | – |
| O=S(=O)(OCCOC(F)(F)F)C(F)(F)F | – | inactive |
| FC(F)(F)C(F)(F)C(F)(F)C(F)(F)C(F)(F)C(F)(F)C(F)(F)Br | – | inactive |
| Cc1ccc(S(=O)(=O)OCC(F)(F)C(F)(F)C(F)(F)C(F)(F)C(F)(F)C(F)F)cc1 | – | inactive |
| FC(F)(F)C(F)(F)C(F)(F)C(F)(F)C(F)(F)C(F)(F)CCS | – | inactive |
| FC(F)(F)C(F)(F)C(F)(F)C(F)(F)C(F)(F)CCI | – | inactive |

Source: PubChem BioAssay (EPA / NIEHS)
